Measurements reported in the supplement of paper PMC6555819.

Legend:
Assay in all cases: PBM binding z-score (relative to random genomic background probes); higher = stronger binding; sequences stand for … in GC…GCGATTGACAGCGTAGAATGAAGG
[1] = tested on: RARb homodimer (NR concentration 270 nM)
In short: (§1)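 Antibodies against each partner of ligand-free nuclear receptor dimers (one per run) detected binding on custom Agilent 4×180K protein-binding microarrays after 1 h incubation. The double-stranded probes had 34-nt variable regions carrying direct-repeat seeds, single-nucleotide variants, half-site ablations and random human genomic background sequences. Binding z-scores, from regression-normalized fluorescence, use the random background probes as reference.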

[2] = tested on: RARg:RXRa (NR concentration 270 nM, RXRa partner concentration 90 nM)
In short: as §1

[3] = tested on: RARg homodimer (NR concentration 270 nM)
In short: as §1

[4] = tested on: RXRa DBDmut IVT, anti-RXR (DBD mutation: RXRa K156A/R161A, NR concentration 90 nM)
In short: as §1

[5] = tested on: RXRa homodimer (NR concentration 180 nM)
In short: as §1

[6] = tested on: THRa:RXRa (NR concentration 90 nM, RXRa partner concentration 90 nM)
In short: as §1

[7] = tested on: THRa homodimer (NR concentration 90 nM)
In short: as §1

[8] = tested on: VDR homodimer (NR concentration 270 nM)
In short: as §1

| Sequence | PBM binding z-score [1] | PBM binding z-score [2] | PBM binding z-score [3] | PBM binding z-score [4] | PBM binding z-score [5] | PBM binding z-score [6] | PBM binding z-score [7] | PBM binding z-score [8] |
| --- | --- | --- | --- | --- | --- | --- | --- | --- |
| TCATATAGGTAAAAGGTGCAAGTCGGTGTGGTAA | 0.775 | 0.469 | 0.207 | 1.9 | 1.27 | 0.295 | -0.18 | 0.772 |
| ATATGTAGGTTACATACGGGTCATTCAGGCTATG | 2.71 | 4.44 | 2.41 | 0.906 | 3.48 | 2.73 | 0.593 | 2.29 |
| TCTTGTAGATCAACAGGATGTTAAGAAAGATCGA | -0.63 | 0.136 | 0.033 | 0.72 | 0.385 | -0.148 | -0.851 | -0.332 |
| ACTAGTTGGTCAGCTGCGGTCACACACAATTCGG | 2.82 | 1.23 | 1.87 | 0.356 | 0.636 | 2.65 | 0.969 | 0.532 |
| AGTCAAAGTTCAGGACGAGGAAACGTAAAGCACG | 2.85 | 4.29 | 4.75 | 2.81 | 3.17 | 2.42 | 0.288 | 1.64 |
| ACAGACAGGTGAGTGAAGGTAACCCAGCTGGACG | 0.564 | 0.107 | 0.469 | -0.852 | 0.562 | 1.63 | 0.00911 | -0.164 |
| CCTACTGGGCCAAAAAGGTCATTAATGCCGATAA | 4.32 | 4.16 | 3.68 | 0.627 | 4.26 | 2.91 | 0.449 | 2.2 |
| TCGAGTAGGGTAGGGGCATTCAGAATGGCGTCGA | 0.89 | -0.0257 | -0.315 | 0.328 | 0.411 | 0.763 | 0.794 | 0.663 |
| CGTCCAAGGTCAATCCTAGGTCAGTGAAAGCATT | 5.21 | 7.69 | 6.57 | 3.57 | 5.38 | 4.72 | 3.63 | 3.06 |
| CCTACTGGGGCAGAAAGGTTACCATACCATCCGG | 2.22 | 1.62 | 1.59 | -1.01 | 1.56 | 0.807 | -0.439 | -0.187 |
| ATCTCTAGGTAACCAAGTTCAGTGATTGCCGAAC | 1.45 | 0.546 | 0.823 | 1.02 | 0.505 | 1.44 | 0.949 | 2.76 |
| TCTTGTAGATCAATAGAGGTTAAGCAAGTGCGCT | 1.25 | 0.719 | 0.343 | 0.564 | 1.32 | 2.68 | -0.555 | 0.376 |
| GGAACGAGGGCAAAGTTAATAGCATCTGTCGACG | 1.24 | 1.77 | 1.99 | 2.78 | 1.55 | 1.27 | -0.176 | 1.31 |
| CACACTAGGTCAAGGTCAAAGTCGGTTTGTGCCA | 4.95 | 6.21 | 6.6 | 3.28 | 5.76 | 4.44 | 4.03 | 4.95 |
| CCTAGCAGGCCAATCTGGGTCAGTCAAGGCTTGA | 1.82 | 0.465 | 1.02 | -0.281 | -0.197 | 2.97 | -0.159 | -0.52 |
| TCGAGTAGGTTCGTCGGGGCATTCAGCCAACATA | 0.49 | 0.1 | -0.361 | 2.31 | 0.365 | 0.871 | 0.192 | 2.33 |
| ACAGACAGGTGATGGAGGTAACTCAGGCTATCAT | 0.431 | 0.0912 | 0.339 | -0.505 | 0.156 | 1.05 | 0.503 | -0.164 |
| TAAATGAGGTTATAAGATCAGGGAACGTTGCAAA | 0.147 | 1.79 | 0.975 | 1.21 | 2.24 | 1.9 | 0.348 | 0.859 |
| CCTACTGGGCCACGAACGGTCATTGATTCAGTGA | 1.91 | 0.72 | 1 | -0.535 | -0.0982 | 0.584 | -0.505 | -0.169 |
| TCGAGTAGGTTAGTCGGGGCATTCTGCCAACATA | 0.157 | -0.242 | -0.393 | 0.374 | -0.128 | 0.983 | -0.375 | 0.287 |
| AATCGGAGGACAAAGGTCAGAGCTACGCCAGTGA | 4.37 | 5.79 | 4.98 | 0.662 | 4.98 | 3.55 | 0.579 | 1.36 |
| TGTCAAGGTTCAAAGGTAACGTAAGTATCCACAC | 1.99 | 4.38 | 3.11 | 4.37 | 6.08 | 3.12 | -0.0609 | 4.49 |
| GCTATTATTTGAAAGGGCAACCGAATGATTCTCG | 2.11 | 1.12 | 1.27 | 0.947 | 1.03 | 0.568 | 0.3 | 0.995 |
| GCATATAGGTAATACAAGGTGTAAGTCCGATTGT | -0.384 | -0.0828 | 0.241 | 0.314 | 0.0841 | 1.3 | -0.232 | -0.121 |
| CCAGACAGGTCAGAAGGTAACTCAGCCTCGATTA | 2.66 | 3.85 | 3.63 | 1.34 | 2.61 | 1.39 | 0.239 | 0.366 |
| CGTCCAATGTCAATGCTAGGTCAGTGAAAGCATT | 2.73 | 3.07 | 1.98 | 0.448 | 0.676 | 2.23 | 0.915 | 0.181 |
| CCTACTTGGCCATTCAGAGGTCATTGATCATATG | 3.93 | 3.64 | 2.6 | 1.92 | 3.73 | 3.21 | 1.66 | 3.32 |
| AGAACGAGGGTACGCTGAGTTGATAGCAGAGTAG | -0.336 | 0.424 | 0.303 | 0.994 | 0.16 | 0.2 | -0.484 | 2.14 |
